Screening data deposited in PubChem BioAssay by National Center for Advancing Translational Sciences (NCATS).
Compounds with a hit are over-represented: about 0.97% of the library has one in this group of screens.
uPA generation = inhibitors of cell surface uPA generation. cell surface uPA generation assay, qHTS. Potency, µM (highest dose often 38.3 µM), hits mostly inhibitors. 330,000 tested, 0.31% active. AID 540303; active = well fitted inhibition curve with a large enough effect; inconclusive = small, poorly fitted or top-dose-only effect; inactive = no such curve, though single readings can be large or run the other way; tested in mouse RAW 264.7 cells; also: nearly all actives have a fitted effect of over 55% in size
Mm-Cpn inhibitor = inhibitors of Methanococcus maripaludis chaperonin TRiC (MmCpn). purified Mm-Cpn ATPase, ADP Transcreener TR-FRET. Potency, µM (top dose mostly 76.9 µM), hits mostly inhibitors. 330,000 tested, 0.031% active. AID 504842; also: nearly all actives have a fitted effect of over 80% in size
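Purified archaeal Mm-CPN (25nM final) preincubated 10 min at 37degC with compound, then 10uM ATP for 30 min at 37degC; ADP measured by HTRF Transcreener TR-FRET; buffer 30 mM TRIS pH 7.4, 100mM KCl, 5mM MgCl2, 1mM DTT.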
CCT chaperon mod = cytosolic chaperonin activity modulation; purified chaperonin ATPase assay, HTRF ADP detection, 30 min; activity change, % (concentration not given with the values), hits read low; 360,000 tested, 0.3% active; AID 651819; in the data active = activity change below about -30%
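We incubate TRiC, 40 or 20 nM final, with library compounds at 76 uM and 10 uM ATP for 30 min at 37 °C. ADP formed is detected with Transcreener HTRF reagents after 30 min at room temperature.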
Epigenetic derep = regulators of epigenetic silencing causing reporter derepression in mouse cells | 280,000 tested, 0.2% active | murine LDR cells, GFP reporter derepression, 30 h | AID 1865 | Potency, µM (highest dose often 53.9 µM), most hits filed as activators; also: nearly all actives have a fitted effect of over 60% in size
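GFP-positive cell count by laser-scanning cytometry (objects 20–120 um) after 30 h, 37 C compound exposure of murine LDR cells; reporter is CMV-GFP integrated at a silenced locus, inducible by HDAC or DNMT inhibitors.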
MBNL1-CUG inh = inhibitors of human MBNL1 binding to CUG repeat RNA; 280,000 tested, 0.036% active; Potency, µM (doses to about 57.5 µM), usual class: inhibitors; AID 2675; TR-FRET MBNL1-His/biotin-(CUG)12 binding, 665/545 ratio; active = well fitted inhibition curve with a large enough effect in the signal ratio, with a control signal flat, not every such curve was filed as active; inconclusive = small, poorly fitted or top-dose-only effect, or effect the other way, or a change in a side signal; inactive = no such curve, though single readings can be large or run the other way; the % refers to the signal ratio
Target sequence (Q9NR56 whole entry, looked up): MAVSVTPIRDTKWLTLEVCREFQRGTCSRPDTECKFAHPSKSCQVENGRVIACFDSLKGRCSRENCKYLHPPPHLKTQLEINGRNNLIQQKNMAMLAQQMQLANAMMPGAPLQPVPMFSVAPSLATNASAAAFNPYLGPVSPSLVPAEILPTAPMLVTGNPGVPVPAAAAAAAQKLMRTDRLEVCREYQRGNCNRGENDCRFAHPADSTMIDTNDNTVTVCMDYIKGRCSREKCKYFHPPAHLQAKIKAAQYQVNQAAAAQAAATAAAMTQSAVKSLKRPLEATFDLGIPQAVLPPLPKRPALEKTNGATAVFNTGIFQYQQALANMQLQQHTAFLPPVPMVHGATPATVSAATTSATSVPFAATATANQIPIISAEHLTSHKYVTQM
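Compound titration spanned 92 nM–58 uM against the MBNL1-His/biotin-(CUG)12 complex. After 60 min at room temperature with 5 nM streptavidin-XL665 and 0.055 ng/ul terbium anti-His, ratiometric 665/545 nm emission (Ex 340 nm) normalized to controls.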
Akt phos inh = blocks phosphorylation of Akt. Neuro2A IGF-stimulated pAkt S473 HTRF, 20 min; stronger effect = lower value. activity change, % for hits at 50 µM. 360,000 tested, 0.32% active; in the data active = activity change below about -80%; inconclusive = mostly about -51% to -80%
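Neuro2A cells in DMEM with 0.5% FBS, overnight at 37 deg C, given compound at single 50 µM final, then IGF (6 nM final) for 20 min at 37 deg C. Lysed; phospho-Akt Ser473 by HTRF after 24 h, 665/615 ratio.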
Large screens that a line does not name were inactive. Unless noted, calls follow the shape of the dose curve; as a rule, active = well fitted curve in the direction sought with a large enough effect; inconclusive = small, poorly fitted or top-dose-only effect, or another doubt; inactive = no such curve, though single readings can be large; an effect the other way counts as inactive or inconclusive.

Cc1ccc(Cl)cc1N1C(=O)CC(Sc2ccccc2N)C1=O (stereo not given)	CCT chaperon mod -33 (no result: uPA generation, Mm-Cpn inhibitor, Epigenetic derep, MBNL1-CUG inh)
CNC(=O)c1c(N)sc2c1CCCCC2	none (no result: uPA generation, CCT chaperon mod, Akt phos inh)
CCOc1cc(N(CC)CC)ccc1/C=C(/C#N)c1nc2ccccc2[nH]1	Epigenetic derep 7.9µM
O=C1c2ccccc2C(=O)N1CNc1ccccc1	Akt phos inh -123.3%
COc1ccc(CCC(=O)Nc2cccc(S(=O)(=O)N3CCOCC3)c2)cc1OC	none (no result: Epigenetic derep, MBNL1-CUG inh)
O=C1NCC(O)=C1C=Nc1ccccc1O	uPA generation inconclusive, Epigenetic derep inconclusive (no result: MBNL1-CUG inh)
COc1ccc(-c2cc(C(F)(F)F)c(C#N)c(SCC(=O)Nc3ccc(F)cc3)n2)cc1	none (no result: uPA generation, Mm-Cpn inhibitor, CCT chaperon mod, MBNL1-CUG inh, Akt phos inh)
COc1cc(OC)c2c(-c3cccc(-c4ccc(CO)cc4)c3)cc(=O)oc2c1	uPA generation 0.89µM (no result: MBNL1-CUG inh)
O=C(NCc1ccccc1F)c1cccs1	CCT chaperon mod -37 (no result: uPA generation)
CCCCN(CC)CCCNC(=O)c1cn(CC)c2ccc(S(=O)(=O)N3CCc4ccccc4C3)cc2c1=O	none (no result: uPA generation)
COc1ccc(NC(=O)C(NC(C)=O)C(=O)NCc2ccccc2OC)cc1 (stereo not given)	none
Cc1cc(-c2nc3ncccc3o2)ccc1NC(=O)c1ccc(Cl)cc1	none (no result: uPA generation, Mm-Cpn inhibitor, CCT chaperon mod, MBNL1-CUG inh, Akt phos inh)
COCCNC(=O)C(c1ccc(F)cc1)N(C(=O)CCC(=O)Nc1nccs1)c1cccc(C)c1 (stereo not given)	none
COc1cc(C(=O)Nc2sc(C(=O)N3CCOCC3)c(C)c2C#N)cc(OC)c1OC	Akt phos inh -106.6%
COc1ccc(CNC(=O)C(NC(C)=O)C(=O)Nc2ccc(C(C)C)cc2)cc1 (stereo not given)	CCT chaperon mod -41
CCn1c(C)nc2cc(C(=O)NNC(=O)c3ccc(C)cc3)ccc21	none (no result: Epigenetic derep, MBNL1-CUG inh)
CCOC(=O)c1[nH]c(C)c(C(=O)Nc2ccc(C)cc2C)c1C	uPA generation 2.5µM
CCN(CC)c1ccc2nc3c4ccccc4c(=O)cc-3oc2c1	CCT chaperon mod -48 (no result: Epigenetic derep)
O=C(NCC(c1ccco1)S(=O)(=O)c1cccs1)c1ccccc1 (stereo not given)	none (no result: uPA generation, Mm-Cpn inhibitor, CCT chaperon mod, MBNL1-CUG inh, Akt phos inh)
O=C1OC(NC(=O)c2ccccc2)C(n2cc(CO)nn2)=C1Cl (stereo not given)	Akt phos inh -114%
COc1cc(OC)c2c(-c3cccc(-c4cccc(C)c4)c3)cc(=O)oc2c1	uPA generation 3.2µM (no result: MBNL1-CUG inh)
Cc1ccc(NC(=O)Cn2cc(S(=O)(=O)NC(C)C)c(S(=O)(=O)NC(C)C)c2)cc1Cl	none (no result: uPA generation, Mm-Cpn inhibitor, CCT chaperon mod, MBNL1-CUG inh, Akt phos inh)
O=C(NC1CCCCC1)c1n[nH]c2c1CCCCC2	uPA generation 3.2µM (no result: Epigenetic derep, MBNL1-CUG inh)
O=C(OCCN1C(=O)c2ccccc2C1=O)c1cccc(OC(F)F)c1	none
N/C(=N\OC(=O)N1CCOCC1)c1ccc(Cl)cc1	MBNL1-CUG inh inconclusive
Cc1ccc(-c2cc(C(=O)N3CCN(c4ccc(O)cc4)CC3)c3ccccc3n2)cc1	uPA generation 10µM (no result: Epigenetic derep, MBNL1-CUG inh)
COc1ccn(C2CCCCO2)c(=O)n1 (stereo not given)	none (no result: Mm-Cpn inhibitor, Epigenetic derep, MBNL1-CUG inh)
Cc1cccc(N2CCN(C(=O)c3ccc(N4CCCC4=O)cc3)CC2)c1C	none
CCOC(=O)c1sc(NC(C)=O)c(C(=O)OCC)c1C	none
O=C(Nc1ccc(Br)cc1)N1CCCCCCC1	Akt phos inh -110%
O=C(NCCCN1CCOCC1)c1ccc2c(c1)N(Cc1c(F)cccc1Cl)C(=O)c1ccccc1S2	uPA generation 4.47µM (no result: Epigenetic derep)
O=C1c2ccccc2C(=O)N1c1cccnc1	CCT chaperon mod -44, MBNL1-CUG inh inconclusive (no result: Mm-Cpn inhibitor)
Cc1ccc(NC(=O)c2cccnc2)c([N+](=O)[O-])c1	uPA generation 3.5µM, MBNL1-CUG inh inconclusive (no result: Epigenetic derep)
O=C(NNC1=NS(=O)(=O)c2ccccc21)c1ccc([N+](=O)[O-])cc1	MBNL1-CUG inh inconclusive (no result: Epigenetic derep)
COc1ccc(-c2cc(C(F)(F)F)nc(S(C)(=O)=O)n2)cc1	Akt phos inh -98%
O=C(c1ccc(-n2ccnc2)cc1)N1CCCC(CO)(Cc2cccc(Cl)c2)C1 (stereo not given)	none (no result: Epigenetic derep, Akt phos inh)
COC(=O)C(CCSC)NC(=O)c1cc2c(n(-c3ccc(Cl)cc3)c1=O)CCCC2=O (stereo not given)	none (no result: uPA generation, Mm-Cpn inhibitor, CCT chaperon mod, MBNL1-CUG inh, Akt phos inh)
COc1cc(C(=O)Nc2nnc(S(=O)(=O)N(C)c3ccccc3)s2)cc(OC)c1OC	Epigenetic derep 10µM (no result: uPA generation, Mm-Cpn inhibitor, CCT chaperon mod, MBNL1-CUG inh, Akt phos inh)
